Screens from PubChem.
In the library only some 6.6% were active in any assay of this set; here they are far more common.
SW480 rereplic – DNA re-replication induction in SW480 cells; SW480 DNA re-replication, Hoechst DNA content imaging, 48 h; Potency, µM (highest dose often 46.1 µM), most hits filed as activators; AID 624297; 1.8% of 340,000 active; note: nearly all actives have a fitted effect of over 55% in size
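Hoechst fluorescence of nuclei (405 nm excitation, 500-530 nm emission) measured by plate-scanning imager after 48 hr compound exposure at 37 C; re-replication scored as increased number of nuclei with elevated intensity.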
MCF10A rereplic – inducers of DNA re-replication in MCF 10A breast cells. MCF 10A DNA re-replication, Hoechst nuclear intensity, 48 h. 2.9% of 350,000 active. Potency, µM (top dose mostly 46.1 µM), usual class: activators; note: nearly all actives have a fitted effect of over 50% in size
RGS4 inhibitor – human RGS4 inhibition; Transcreener GDP fluorescence polarization, RGS4-accelerated GTP hydrolysis; Potency, µM (series often up to 114 µM), most hits filed as inhibitors; 0.039% of 390,000 active; note: nearly all actives have a fitted effect of over 75% in size
Target sequence (P49798 whole entry, looked up): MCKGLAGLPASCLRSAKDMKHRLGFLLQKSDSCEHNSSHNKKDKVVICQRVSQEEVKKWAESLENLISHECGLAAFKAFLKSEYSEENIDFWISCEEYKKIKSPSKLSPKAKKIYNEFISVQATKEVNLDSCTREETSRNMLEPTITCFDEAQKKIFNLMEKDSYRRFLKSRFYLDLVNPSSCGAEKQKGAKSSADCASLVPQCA
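MLSMR compounds (23 nl, pin-transferred) preincubated 10 min at room temperature with a 500nM (2x) first reagent, then RGS4 at 900nM (2x) plus Transcreener GDP mix added; fluorescence polarization (620/688 nm) read before and after 90 min at 30 °C.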
KB-3-1 cytotox – KB-3-1 parental cell cytotoxicity | KB-3-1 viability, CellTiter-Glo ATP luminescence, 72 h | Potency, µM (highest dose often 46.1 µM), actives largely listed as cytotoxic | 1.4% of 400,000 active | AID 1347075; note: nearly all actives have a fitted effect of over 60% in size
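Luminescent ATP read-out (CellTiter-Glo) measures survival of drug-naive KB-3-1 cells after 72 h compound exposure at 37 °C. Titration series was screened from lowest to highest concentration, with DMSO vehicle plates as background controls.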
KB-V1 cytotox – kills drug-selected multidrug resistant KB-V1 cells; 3.4% of 400,000 active; Potency, µM (top dose mostly 46.1 µM), hits mostly cytotoxic; KB-V1 MDR cells viability, CellTiter-Glo, 72 h; note: nearly all actives have a fitted effect of over 60% in size
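Readout: CellTiter-Glo luminescence, 10 min after addition. Cells: KB-V1 MDR subline, 72 h at 37 degrees C with compound. Analysis: corrected, normalized data fitted to concentration-effect curves.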
TSG101-PTAP inh – blocks PTAP/TSG101 interaction to inhibit HIV-1 budding; Q99816; Fluorescence polarization, FITC-PTAP peptide / Tsg101 binding; Potency, µM (titrated, usually from 115 µM), hits mostly inhibitors; 340,000 tested, under 10 active; active = well fitted inhibition curve with a large enough effect in the main read-out, with a control signal flat, not every such curve was filed as active; inconclusive = small, poorly fitted or top-dose-only effect, or effect the other way, or a change in a side signal; inactive = no such curve, though single readings can be large or run the other way
Target sequence (Q99816 whole entry, looked up): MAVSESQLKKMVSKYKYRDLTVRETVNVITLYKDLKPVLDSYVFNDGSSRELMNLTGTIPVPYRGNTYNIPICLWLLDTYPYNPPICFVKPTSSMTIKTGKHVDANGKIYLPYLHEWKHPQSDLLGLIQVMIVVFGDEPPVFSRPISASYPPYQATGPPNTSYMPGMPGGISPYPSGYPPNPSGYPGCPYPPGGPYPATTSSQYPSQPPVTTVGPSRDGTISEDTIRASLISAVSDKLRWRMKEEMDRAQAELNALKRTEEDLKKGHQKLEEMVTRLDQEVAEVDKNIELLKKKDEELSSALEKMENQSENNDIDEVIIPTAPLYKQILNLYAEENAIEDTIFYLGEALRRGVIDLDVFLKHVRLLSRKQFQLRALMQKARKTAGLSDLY
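Steps: Tsg101 binding domain dispensed (10 uM final), compounds pinned in DMSO, FITC-labeled PTAP-motif peptide added (50 nM final); after 20 min binding at room temperature, polarization measured.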
Numbers stand for hits; i = inactive; ? = inconclusive; nt = no result given. Unless noted, calls come from the whole dose curve; as a rule, active = well fitted curve in the direction sought with a large enough effect; inconclusive = small, poorly fitted or top-dose-only effect, or another doubt; inactive = no such curve, though single readings can be large; an effect the other way counts as inactive or inconclusive.

SMILES	SW480 rereplic	MCF10A rereplic	RGS4 inhibitor	KB-3-1 cytotox	KB-V1 cytotox	TSG101-PTAP inh
COc1ccc(-n2c(SCc3ccccc3)nc3c([nH]c4ccccc43)c2=O)cc1	nt	nt	i	i	i	nt
Cc1ccc(OCCCOc2cccc3cccnc23)cc1C	i	i	i	i	i	i
CCCC(=O)Nc1nnc(SCc2cc(=O)c3cc(C)ccc3[nH]2)s1	nt	nt	i	i	i	nt
CCCc1c(-c2cccc(Br)c2)ncn1Cc1ccccc1OC	nt	nt	nt	?	18µM	nt
C#CCN[C@@H]1CCc2ccccc21	i	i	nt	nt	nt	nt
CCOC(=O)C1CCCN(C2=NC(=O)/C(=C/c3ccc(OC)c(OC)c3)S2)C1 (stereo not given)	i	i	i	i	i	i
Cn1c(=O)c2c(nc(N3CCCC3)n2CC(O)CO)n(C)c1=O (stereo not given)	i	i	i	i	i	i
CN(C)C(=O)c1ccc(NC(=O)c2cccc(S(=O)(=O)N3CCN(Cc4ccccc4)CC3)c2)cc1	i	i	i	i	i	i
CCOC(=O)Cn1c(=O)n(C2CCCCC2)c2nc(-c3c(F)cccc3Cl)nc(C(N)=O)c21	nt	nt	i	?	18µM	nt
CCOC(=O)c1cnc2c(ccc3ccccc32)c1Nc1ccc(Cl)cc1	nt	nt	i	i	i	nt
COc1ccc(NC(=O)/C(=C\c2cc(OC)c(OC)cc2[N+](=O)[O-])NC(=O)c2ccccc2)cc1	i	i	i	i	i	i
CCC(CC)c1nnc(NC(=O)c2cccc(S(=O)(=O)N3CCc4ccccc43)c2)s1	?	4.6µM	i	i	15µM	i
CCOC(=O)c1cccc(NC(=O)c2cc3ccccn3n2)c1	nt	nt	i	i	i	nt
CC(=O)c1ccccc1C(=O)N1CCCC(CCC(=O)N2CCN(c3ccccn3)CC2)C1 (stereo not given)	i	i	i	i	i	i
O=C(CCc1ccccc1)NC(=S)Nc1ccc(S(=O)(=O)N2CCOCC2)cc1	i	?	i	?	4.6µM	i
CCOc1ccc2nc(NC(=O)CN3CCN(CC)CC3)sc2c1	i	i	i	i	i	i
O=C(COc1cc2oc(=O)c3c(c2cc1Cl)CCC3)NCCCn1ccnc1	i	23.1µM	i	i	i	i
COc1ccc(CNC(=O)c2cc3c(-c4ccccc4F)nn(C)c3s2)cc1	nt	nt	i	i	?	nt
Cc1nc([N+](=O)[O-])c(SCC(N)=O)n1Cc1ccccc1	i	i	i	i	i	i
CC1=C(C(=O)Nc2ccccc2)C(c2ccccn2)n2nc(SCc3ccccc3Cl)nc2N1 (stereo not given)	nt	nt	i	i	i	nt
CC(=O)c1ccc(N2CCN(C(=O)c3cc4c(s3)-c3ccccc3OC4)CC2)cc1	nt	nt	i	i	16µM	nt
COC(=O)[C@@H](c1ccccc1Cl)N1CCc2sccc2C1	nt	nt	i	nt	nt	nt
Nc1ncnc2c(C3OC(CO)C(O)C3O)c[nH]c12 (stereo not given)	0.21µM	?	?	0.18µM	0.29µM	i
COc1ccc(/C=C2\Sc3ccc(C(=O)N4CCCC4)cc3N(C)C2=O)cc1OC	4µM	i	i	i	i	i
Cc1ccc(C)c(C(=O)Cn2ncc(Cl)c(Cl)c2=O)c1	?	4.6µM	i	?	?	i
SMILES	SW480 rereplic	MCF10A rereplic	RGS4 inhibitor	KB-3-1 cytotox	KB-V1 cytotox	TSG101-PTAP inh
O=[N+]([O-])c1cc(O)c2ncccc2c1	i	?	i	?	18µM	i
COc1cccc(NC(CNS(=O)(=O)c2ccc(C)cc2)c2ccccc2)c1 (stereo not given)	nt	nt	i	?	18µM	nt
O=c1c2ccc(Cl)cc2[nH]c(=S)n1Cc1cccnc1	i	i	i	i	18.4µM	i
COc1ccccc1CCNC(=O)Cc1c(C)c2cc3c(C)coc3cc2oc1=O	nt	nt	i	nt	nt	nt
COc1cccc(CNCCSc2nnnn2C)c1OCc1ccccc1F	nt	nt	i	i	i	nt
O=C(c1ccc2nc(-c3ccco3)c(-c3ccco3)nc2c1)N1CCN(c2ncccn2)CC1	i	13µM	i	i	?	i
O=C(CN1C(=O)C2(SCC(=O)N2c2cccc(Cl)c2)c2ccccc21)NCCc1ccccc1 (stereo not given)	nt	nt	i	15µM	i	nt
CNC(=O)/C(C#N)=C/c1c(N(Cc2ccccc2)Cc2ccccc2)nc2ccccn2c1=O	i	i	i	i	2.6µM	i
CCOc1ccccc1CNC(=O)CCn1cccn1	nt	nt	i	i	i	nt
NC(CO)c1csc(Nc2ccc(C(F)(F)F)cn2)n1 (stereo not given)	nt	nt	nt	i	i	nt
COc1ccc(C2CC(c3c(-c4ccccc4)c4cc(Cl)ccc4[nH]c3=O)=NN2S(C)(=O)=O)cc1 (stereo not given)	i	?	i	i	i	i
CCn1cc(/C=C(\NC(=O)c2ccc(OC)c(OC)c2)C(=O)NCCCn2ccnc2)c2ccccc21	nt	nt	i	i	i	nt
CCc1cnc2c(c1SCc1c(F)cccc1Cl)c(=O)n(C)c(=O)n2C	nt	nt	i	i	i	nt
COC(=O)c1cc2oc3ccccc3c2n1CC(=O)Nc1ccc(C)c(F)c1	nt	nt	i	i	i	nt
CC1C(=O)CC(c2ccccc2)N(C)C1c1ccccc1 (stereo not given)	i	25.9µM	i	i	i	i
COc1ccccc1COC(=O)Nc1c(C)nn(C)c1Cl	i	i	i	i	23µM	i
COc1ccc(NC(=O)/C(Cl)=C(/Cl)S(=O)(=O)Cc2ccc(C)cc2)cn1	2.59µM	?	?	6.51µM	?	i
CCC1CCc2sc(C(=O)NCC(c3ccc(OC)cc3)N3CCCC3)cc2C1 (stereo not given)	?	?	i	?	9.2µM	i
Cc1nc2c(C(=O)NCc3ccccc3Cl)c[nH]n2c(=O)c1Cc1cccc(Cl)c1	nt	nt	i	i	?	nt
